Inconclusive results are not listed. Active and inactive are the calls of the source. Calls come from the whole dose curve; as a rule, active = well fitted curve in the direction sought with a large enough effect; inconclusive = small, poorly fitted or top-dose-only effect, or another doubt; inactive = no such curve, though single readings can be large; an effect the other way counts as inactive or inconclusive. Bridge positions count the residues as written; N and C are the ends. Square brackets hold non-standard residues; d marks the D form. Peptide text beside a SMILES is read from it. NMeY = CN[CH](Cc1ccc(O)cc1)C(=O)O
What was measured:
[1] = biological target: Cellular tumor antigen p53 (Homo sapiens) (UniProt P04637); assay: Primary qHTS for small molecule compounds that upregulate eGFP-tagged delta133p53alpha (in N-terminal) cells. (AID 2060322); settings: NCI-H358 eGFP-delta133p53alpha fluorescence, 24 h; activation: stronger effect = higher value;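 note: series mostly up to about 56 µM; 0% = DMSO vehicle and 100% = reference activator; nearly all actives have a fitted effect of over 75% in size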
Chain of Cellular tumor antigen p53 (Homo sapiens) (P04637 whole entry, looked up): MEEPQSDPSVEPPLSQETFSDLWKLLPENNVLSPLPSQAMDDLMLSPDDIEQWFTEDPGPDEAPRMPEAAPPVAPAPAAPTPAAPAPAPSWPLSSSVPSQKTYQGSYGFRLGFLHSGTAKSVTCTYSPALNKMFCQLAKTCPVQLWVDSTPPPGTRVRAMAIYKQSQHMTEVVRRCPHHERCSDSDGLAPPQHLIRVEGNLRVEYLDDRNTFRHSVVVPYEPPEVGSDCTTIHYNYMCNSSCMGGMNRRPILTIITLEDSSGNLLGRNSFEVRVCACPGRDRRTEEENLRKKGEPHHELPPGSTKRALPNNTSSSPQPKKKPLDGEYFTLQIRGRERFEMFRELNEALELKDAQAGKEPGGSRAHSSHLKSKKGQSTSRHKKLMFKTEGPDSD
How it was run: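 NCI-H358 cells pre-induced 24 h with 10 ng/ml doxycycline to express N-terminal eGFP-delta133p53alpha, then dosed 24 h at 37C without doxycycline; fixed, Hoechst-stained, GFP intensity by laser scanning cytometry, normalized to DMSO (0%) and 57.5 uM 5-azacytidine (100%).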

[2] = biological target: Aldehyde dehydrogenase, mitochondrial (Homo sapiens) (UniProt P05091); assay: qHTS for Inhibitors of the Aldehyde Dehydrogenase Family (ALDH2) Primary screen (AID 2061308);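 note: plate controls were vehicle for no effect and reference inhibitor for full effect; nearly all actives have a fitted effect of over 55% in size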
[3] = biological target: Retinaldehyde dehydrogenase 3 (Homo sapiens) (UniProt P47895); assay: qHTS for Inhibitors of the Aldehyde Dehydrogenase Family (ALDH1A3) Primary screen (AID 2061315);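 note: plate controls were DMSO vehicle for no effect and reference inhibitor for full effect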
[4] = biological target: Aldehyde dehydrogenase 1A1 (Homo sapiens) (UniProt P00352); assay: qHTS for Inhibitors of the Aldehyde Dehydrogenase Family (ALDH1A1) Confirmatory screens (AID 2061316); note: % is set by controls: 0 for no effect and ±100 for the full control effect; nearly all actives have a fitted effect of over 65% in size

CCC(C)C1NC(=O)C2CCCN2C(=O)C(NC(C)=O)C(C)OC(=O)C(Cc2ccc(OC)cc2)N(C)C(=O)C2CCCN2C(=O)C(C(C)C)NC1=O (centres undefined) (Ac-TPIVP[NMeY](Me); ester 1-C; configuration not given here)
inactive: activation [1] 15.3% | Potency [2] | Potency [3]

Nc1nc2c(nc(Sc3ccc(Cl)cc3)n2[C@@H]2O[C@@H]3COP(=O)(O)O[C@H]3[C@H]2O)c(=O)[nH]1
inactive: activation [1] 1% | Potency [2] | Potency [3]

COc1cc(/C=C/C(=O)OC2CC(OC(C)=O)C(OC(C)=O)C3C2CCC2C(=O)OC(c4ccoc4)CC23C)ccc1O[C@@H]1O[C@H](CO)[C@@H](O)[C@H](O)[C@H]1O (some centres undefined)
inactive: activation [1] -16% | Potency [2] | Potency [3]

CC1CCCC(O)CCC/C=C/c2cc(OS(=O)(=O)O)cc(O)c2C(=O)O1 (centres undefined)
inactive: activation [1] -19.8% | Potency [2] | Potency [3]

O=C(O)Cc1ccccc1Oc1ccc(Cl)cc1Cl
inactive: activation [1] -3.35% | Potency [2] | Potency [3]

COc1cc(C2OCC3(O)C(c4ccc(O[C@@H]5O[C@H](CO)[C@@H](O)[C@H](O)[C@H]5O)c(OC)c4)OCC23O)ccc1O (some centres undefined)
inactive: activation [1] -6.11% | Potency [2] | Potency [3]

COc1ccc(/C=C\C(=O)O)c(O[C@@H]2O[C@H](CO)[C@@H](O)[C@H](O)[C@H]2O)c1
inactive: activation [1] -7.63% | Potency [2] | Potency [3]

CCOC(=O)CCNc1cc(N2CCc3ccccc3CC2)nc(-c2cccnc2)n1
inactive: activation [1] 7% | Potency [2] | Potency [3]

CCC/C=C1\OC(=O)C2=C1CCC(O)C2O (centres undefined)
inactive: activation [1] 12.2% | Potency [2] | Potency [3]

CC(=O)OC[C@H]1O[C@H](O[C@]2(CO)O[C@H](CO)[C@@H](OC(=O)/C=C/c3ccccc3)[C@@H]2O)[C@H](O)[C@@H](O)[C@@H]1O
inactive: activation [1] -0.763% | Potency [2] | Potency [3]

COc1ccc2c(NC(=O)Nc3cccc(C(F)(F)F)n3)ccnc2c1
inactive: activation [1] 16.1% | Potency [2] | Potency [3]

C=CC1(C)CC(OC(=O)/C(C)=C\COC(C)=O)C(C(=C)C(=O)O)C(O)C1C(=C)CO (centres undefined)
inactive: activation [1] 0% | Potency [2] | Potency [3]

C[C@]1(O)CC[C@@H]2C(C(=O)O)=CO[C@@H](O[C@@H]3O[C@H](COC(=O)/C=C/c4ccc(O)c(O)c4)[C@@H](O)[C@H](O)[C@H]3O)[C@@H]21
inactive: activation [1] 0% | Potency [2] | Potency [3]

O=C(Cn1c2ccccc2c2nc3n(c(=O)c21)CCS3)N1CCCC1
inactive: activation [1] 5.67% | Potency [2] | Potency [3]

OC[C@@]1(O)CO[C@H](OC[C@H]2O[C@@H](OC(CCCCc3ccc(O)cc3)CCc3ccc(O)cc3)[C@H](O)[C@@H](O)[C@@H]2O)[C@@H]1O (some centres undefined)
inactive: activation [1] -1.53% | Potency [2] | Potency [3]

CC(C)=CCc1ccc(Oc2c(O)cc(C)cc2CO)c(C(=O)O)c1O
inactive: activation [1] 3.82% | Potency [2] | Potency [3]

C=C(C)C1CC[C@]2(C(=O)O)CC[C@]3(C(=O)O)[C@H](CCC4[C@@]5(C)CC[C@H](O)C(C)(C)C5CC[C@]43C)C12 (some centres undefined)
inactive: activation [1] -12.5% | Potency [2] | Potency [3]

C/C(=C\CO[C@@H]1O[C@H](CO[C@H]2OC[C@](O)(CO)[C@H]2O)[C@@H](O)[C@H](O)[C@H]1O)C(C)(C)O
inactive: activation [1] -5.34% | Potency [2] | Potency [3]

COc1ccc(/C=C/C(N)=O)cc1OC
inactive: activation [1] 2.68% | Potency [2] | Potency [3]

CNCCN1CCC(c2cc(CN(C)C(=O)c3cccc(Oc4ccccc4)c3)ccn2)CC1
inactive: activation [1] -4.33% | Potency [2] | Potency [3]

CCCC(=O)NCCc1csc(-c2ccc(Cl)cc2)n1
inactive: activation [1] 1% | Potency [2] | Potency [3]

Cc1ccc(C)c(NS(=O)(=O)c2cc(C(=O)Nc3ccccc3-c3ccccc3)ccc2C)c1
inactive: activation [1] 1.67% | Potency [2] | Potency [3]

COc1ccc2nc(S(=O)(=O)Cc3ncc(C)c(OC)c3C)[nH]c2c1
inactive: activation [1] 6.33% | Potency [2] | Potency [3]

CC(O)/C=C/C1OC(=O)CC1Nc1ccc(C(=O)O)cc1 (centres undefined)
inactive: activation [1] -6.11% | Potency [2] | Potency [3]

Cc1sc(C)c(C(=O)NC2(c3ccc(C(=O)O)cc3)CC2)c1Cc1ccc(C(F)(F)F)cc1
inactive: activation [1] -4.77% | Potency [2] | Potency [3]

CCC(O)C(C)C1CCC(C(C)C(=O)O)O1 (centres undefined)
inactive: activation [1] 13.4% | Potency [2] | Potency [3] | Potency [4]

— PubChem BioAssay (NCATS)
